From PubChem BioAssay come the findings set out here.

Assay [1] deals with TRPC4 beta (transient receptor potential cation channel C4), mouse. In words: TRPC4 cation channel opening, retest – cell-based, Fluo4 calcium, HEK293 TRPC4beta/mu-opioid, duplicates, 10 µM, confirmation (AID 2426;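 active = fluorescence ratio normalized to control raised more than 50% in primary screen plus both repeat runs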;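 for activation: percent rise of integrated ratio over buffer wells lacking compound which define 0%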). To be noted: Fluo4 calcium fluorescence, at 10 µM; hits give high values.
Assay [2] has as its system transient receptor potential cation channel C4 beta (TRPC4), mouse. As to the kind of experiment: TRPC4 cation channel opening, second retest – cell-based, second round, Fluo4, HEK293 TRPC4beta/mu-opioid, 1 µM, confirmation (AID 2461).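 For activation: 0% = wells without test compound as baseline of integrated fluorescence ratio.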 The conditions noted are these: Fluo4 calcium fluorescence, at 1 µM; hits give high values.
Assay [3] relates to TRPC4 (transient receptor potential cation channel C4 beta), mouse. As to the kind of experiment: potentiation of DAMGO EC20 TRPC4 response – cell-based, second round, Fluo-4, HEK293 TRPC4beta/mu-opioid, 1 µM, confirmation (AID 2554;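 active = primary screen hit whose fluorescence ratio, in both repeats, exceeds the weak agonist control mean by 3 SD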). To be noted: DAMGO EC20, Fluo-4 calcium flux, at 1 µM; hits give high values. A general note: A change in cytosolic calcium serves as a functional read-out for many receptors and channels.

Assay [4] has as its system TRPC4 beta (transient receptor potential cation channel C4), mouse. In words: potentiation of DAMGO EC20 TRPC4 response – cell-based, Fluo-4, HEK293 TRPC4beta/mu-opioid, confirmation (AID 2555;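 active = primary screen hit whose calcium fluorescence ratio, in both repeats, exceeds the weak agonist control mean by 3 SD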). The conditions noted are these: DAMGO EC20, Fluo-4 calcium flux, at 10 µM; hits give high values.
Assay [5] concerns the target Short transient receptor potential channel 4 (Mus musculus) (UniProt Q9QUQ5). As to the kind of experiment: blockers of DAMGO-evoked TRPC4 calcium flux – cell-based, Fluo4, HEK293 TRPC4beta/mu-opioid, confirmation (AID 2636;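 active = calcium signal cut by more than 3 SD below the full-agonist control yet still positive, in both repeats and the earlier primary screen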). The conditions noted are these: at 10 µM; hits give high values.
Assay [6] shares this target. As to the kind of experiment: blockers of DAMGO-evoked TRPC4 calcium flux – cell-based, second round, Fluo4, HEK293 TRPC4beta/mu-opioid, 1 µM, confirmation (AID 2637;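 active = calcium signal ratio cut to more than 3 SD under the fully stimulated control mean yet still positive, in both repeats and the primary screen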;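 for inhibition: percent of integrated ratio relative to wells lacking test compound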). To be noted: at 1 µM; hits give high values.
The target is the same in assay [7]. As to the kind of experiment: potentiation of DAMGO-evoked TRPC4 calcium signal – cell-based, HEK293 TRPC4/mu-opioid, Fluo-4 calcium, EC20 DAMGO, dose response (AID 434941;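 active = earlier screen potentiator hit that boosts the TRPC4 ion channel at some dose, with a dose response; inactive = no potentiation, no dose response, or not a prior hit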;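 note: calcium entry triggered by an EC20 dose of DAMGO at the co-expressed mu-opioid receptor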).
Assay [8] has as its target Short transient receptor potential channel 6 (Mus musculus) (UniProt Q61143). As to the kind of experiment: TRPC6 blockade by TRPC4 inhibitor hits – cell-based, HEK293, membrane potential dye, duplicate, selectivity assay for TRPC4 inhibitor project, confirmation (AID 434948;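 active = active in primary screen and both duplicates, each dropping signal beyond three positive-control SD with fluorescence still positive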). To be noted: HEK293 TRPC6, membrane potential dye fluorescence, at 10 µM, stimulated with maximal-effect acetylcholine; hits give high values.

The target is the same in assay [9]. In words: TRPC6 opening by TRPC4 activator hits – cell-based, HEK293, membrane potential dye, duplicate, selectivity assay for TRPC4 activator project, confirmation (AID 434950;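 active = membrane potential signal rise above negative control mean plus 3 SD in both duplicates, also active in the earlier TRPC4 screen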;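 for activation: 0% = buffer only wells and 100% = acetylcholine maximal-effect wells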). To be noted: HEK293 TRPC6, membrane potential fluorescence, at 10 µM; activation: hits give high values; outcome: activation.
For assay [10] the target is unchanged. In words: positive modulators of mouse TRPC6 channel – HEK293 cells, membrane potential dye, duplicate, selectivity assay for TRPC4 potentiator project, confirmation (AID 434952;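 active = compound raising the membrane signal above positive-control mean plus 3 SD in both repeats, and a primary screen hit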). To be noted: HEK293 TRPC6, membrane potential dye fluorescence, at 10 µM, maximal acetylcholine added after compound; hits give high values.
For assay [11], the target named is Short transient receptor potential channel 4 (Mus musculus) (UniProt Q9QUQ5). As to the kind of experiment: calcium flux activators in TRPC4/5HT1a cells, counter-screen for TRPC4 activator project, cell-based, second counter screen, HEK293 TRPC4/5HT1a, Fluo-4 (AID 434977;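 active = calcium signal rise above buffer-control mean plus 5 SD in both duplicates, and also a hit in the primary screen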;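 for activation: plate controls were assay buffer for no effect and maximal serotonin response for full effect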). The conditions noted are these: Fluo-4 calcium flux, at 10 µM; hits give high values.
Chain of Short transient receptor potential channel 4 (Mus musculus) (Q9QUQ5 whole entry, looked up): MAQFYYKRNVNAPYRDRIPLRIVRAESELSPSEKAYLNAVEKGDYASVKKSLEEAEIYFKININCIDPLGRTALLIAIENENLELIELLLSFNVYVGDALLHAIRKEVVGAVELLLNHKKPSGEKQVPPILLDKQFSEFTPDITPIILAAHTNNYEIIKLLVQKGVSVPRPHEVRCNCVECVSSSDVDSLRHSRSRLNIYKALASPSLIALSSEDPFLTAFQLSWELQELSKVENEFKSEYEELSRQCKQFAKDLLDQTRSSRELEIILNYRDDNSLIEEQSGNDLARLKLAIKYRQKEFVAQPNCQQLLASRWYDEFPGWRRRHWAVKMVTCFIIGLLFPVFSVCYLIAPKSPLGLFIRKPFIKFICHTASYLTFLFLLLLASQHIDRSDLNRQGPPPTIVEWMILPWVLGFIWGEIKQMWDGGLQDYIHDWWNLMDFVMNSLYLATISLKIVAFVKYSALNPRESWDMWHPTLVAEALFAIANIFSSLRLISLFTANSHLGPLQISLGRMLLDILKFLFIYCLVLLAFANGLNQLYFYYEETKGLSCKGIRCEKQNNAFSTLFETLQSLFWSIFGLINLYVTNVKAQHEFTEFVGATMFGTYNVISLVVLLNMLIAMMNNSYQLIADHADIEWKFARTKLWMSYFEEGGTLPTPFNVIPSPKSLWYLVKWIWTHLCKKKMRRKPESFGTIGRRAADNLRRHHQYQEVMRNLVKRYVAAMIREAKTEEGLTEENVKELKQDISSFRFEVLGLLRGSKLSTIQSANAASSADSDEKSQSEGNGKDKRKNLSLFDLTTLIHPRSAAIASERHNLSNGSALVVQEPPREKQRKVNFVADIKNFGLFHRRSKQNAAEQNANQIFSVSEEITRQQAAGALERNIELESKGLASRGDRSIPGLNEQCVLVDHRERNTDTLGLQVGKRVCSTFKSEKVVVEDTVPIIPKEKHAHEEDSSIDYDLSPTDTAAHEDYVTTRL
Assay [12] in a line: serotonin-gated TRPC4 signal block – cell-based, second counter screen, HEK293 TRPC4/5HT1a, Fluo-4, counter-screen for TRPC4 inhibitor project, confirmation (AID 434978;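 active = primary screen active whose calcium signal fell more than 3 SD beyond the full-serotonin control mean in both duplicate plates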;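 for outcome: serotonin given first at submaximal then at maximal dose after compound preincubation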). To be noted: Fluo-4 calcium flux, at 10 µM, serotonin added to trigger calcium flux; hits give high values. (In general: Counterscreens check selectivity or assay interference.)
Assay [13] relates to TRPC4 (mouse), co-expressed with 5HT1a in HEK293. As to the kind of experiment: enhancement of serotonin-evoked TRPC4 response – cell-based, second counter screen, HEK293 TRPC4/5HT1a, Fluo-4, counter-screen for TRPC4 potentiator project, confirmation (AID 434979;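 active = signal rise over 3 SD above mean of control wells given weak agonist, in both repeats and first screen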). To be noted: Fluo-4 calcium flux, at 10 µM, serotonin added at its EC20 dose; hits give high values.
Assay [14] can be described thus: nonspecific calcium rise without TRPC4 – cell-based, HEK293 mu-opioid receptor line, counter-screen for TRPC4 activator project, confirmation (AID 449723;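 active = hit in primary screen, with calcium signal over 5 SD above buffer well mean in both duplicates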;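 note: counter screen cells carry the mu-opioid receptor alone and lack TRPC4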). The conditions noted are these: HEK293 mu-opioid cells, Fluo-4 calcium fluorescence, at 10 µM; hits give high values.
Assay [15] is described as follows: nonspecific potentiation of DAMGO calcium response – cell-based, HEK293 mu-opioid receptor line, counter-screen for TRPC4 allosteric potentiator project, confirmation (AID 449724;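 active = calcium signal rise more than 3 SD above the low-dose agonist control mean, in both duplicate plates and the primary screen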;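 note: HEK293 cells carrying mu-opioid receptor only with no TRPC4 channel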). To be noted: HEK293 mu-opioid receptor cells, Fluo-4 calcium flux, at 10 µM, compound added before EC20 DAMGO stimulus; hits give high values.
For assay [16], the target named is Short transient receptor potential channel 4 (Mus musculus) (UniProt Q9QUQ5). As to the kind of experiment: block of DAMGO-driven TRPC4 calcium entry – cell-based, HEK293 TRPC4/mu-opioid, Fluo-4 calcium, dose response (AID 434942;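 active = primary screen inhibitor hit that blocks the TRPC4 channel at some tested dose, yielding a dose curve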).
A short description of assay [17]: nonspecific flux increase, KCNQ1-free cells – parental CHO cells, counter-screen for KCNQ1 potentiator project (AID 493006;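 active = duplicate-averaged activation above buffer control mean plus 5 SD of those controls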). The conditions noted are these: parental CHO-K1 cells, FluxOR thallium flux, at 10 µM; hits give high values.
Assay [18] deals with Potassium voltage-gated channel subfamily KQT member 1 (Homo sapiens) (UniProt P51787). In words: enhancement of KCNQ1 channel thallium flux – FluxOR thallium flux, CHO cells, duplicates, confirmation (AID 493007;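 active = potentiation averaged over duplicate wells exceeding buffer-only control mean by more than 3 SD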;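 for outcome: cells depolarized by a potassium plus thallium sulfate stimulus after compound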;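 for potentiation: 0% = buffer-only wells and 100% = R-L3 activator control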). To be noted: KCNQ1 cell line, FluxOR thallium flux fluorescence, at 10 µM; hits give high values, % of reference activator effect, buffer zero.
Chain of Potassium voltage-gated channel subfamily KQT member 1 (Homo sapiens) (P51787 whole entry, looked up): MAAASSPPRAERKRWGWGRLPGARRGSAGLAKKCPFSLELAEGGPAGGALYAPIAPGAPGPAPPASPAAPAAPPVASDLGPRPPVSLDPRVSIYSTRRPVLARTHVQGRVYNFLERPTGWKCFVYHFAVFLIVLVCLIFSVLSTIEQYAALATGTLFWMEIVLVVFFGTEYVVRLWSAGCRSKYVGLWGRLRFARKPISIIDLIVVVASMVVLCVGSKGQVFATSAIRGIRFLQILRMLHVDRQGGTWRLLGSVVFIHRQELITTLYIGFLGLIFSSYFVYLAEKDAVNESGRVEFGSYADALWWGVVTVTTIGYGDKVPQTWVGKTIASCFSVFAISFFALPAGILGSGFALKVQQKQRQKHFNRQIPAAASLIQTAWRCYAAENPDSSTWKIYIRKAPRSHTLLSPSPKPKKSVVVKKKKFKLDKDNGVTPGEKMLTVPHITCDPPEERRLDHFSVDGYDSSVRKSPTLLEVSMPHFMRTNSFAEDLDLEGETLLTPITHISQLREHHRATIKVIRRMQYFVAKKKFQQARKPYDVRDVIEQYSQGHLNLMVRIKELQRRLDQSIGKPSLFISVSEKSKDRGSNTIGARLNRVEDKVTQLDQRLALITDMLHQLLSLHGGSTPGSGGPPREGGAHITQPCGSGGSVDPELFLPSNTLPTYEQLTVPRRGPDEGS
The target in assay [19] is Potassium voltage-gated channel subfamily KQT member 2 (Rattus norvegicus) (UniProt O88943). In words: KCNQ2 thallium flux enhancement – KCNQ2-CHO-K1 cells, selectivity assay for KCNQ1 potentiator project (AID 493009;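 active = mean duplicate potentiation above the buffer control mean plus 5 SD of buffer wells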;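 note: assay conditions were tuned for KCNQ1 rather than KCNQ2 modulators; signal is max minus min fluorescence divided by baseline after thallium stimulus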). To be noted: FluxOR thallium flux fluorescence, at 10 µM; hits give high values, scaled: buffer 0, activator control 100.
Chain of Potassium voltage-gated channel subfamily KQT member 2 (Rattus norvegicus) (O88943 whole entry, looked up): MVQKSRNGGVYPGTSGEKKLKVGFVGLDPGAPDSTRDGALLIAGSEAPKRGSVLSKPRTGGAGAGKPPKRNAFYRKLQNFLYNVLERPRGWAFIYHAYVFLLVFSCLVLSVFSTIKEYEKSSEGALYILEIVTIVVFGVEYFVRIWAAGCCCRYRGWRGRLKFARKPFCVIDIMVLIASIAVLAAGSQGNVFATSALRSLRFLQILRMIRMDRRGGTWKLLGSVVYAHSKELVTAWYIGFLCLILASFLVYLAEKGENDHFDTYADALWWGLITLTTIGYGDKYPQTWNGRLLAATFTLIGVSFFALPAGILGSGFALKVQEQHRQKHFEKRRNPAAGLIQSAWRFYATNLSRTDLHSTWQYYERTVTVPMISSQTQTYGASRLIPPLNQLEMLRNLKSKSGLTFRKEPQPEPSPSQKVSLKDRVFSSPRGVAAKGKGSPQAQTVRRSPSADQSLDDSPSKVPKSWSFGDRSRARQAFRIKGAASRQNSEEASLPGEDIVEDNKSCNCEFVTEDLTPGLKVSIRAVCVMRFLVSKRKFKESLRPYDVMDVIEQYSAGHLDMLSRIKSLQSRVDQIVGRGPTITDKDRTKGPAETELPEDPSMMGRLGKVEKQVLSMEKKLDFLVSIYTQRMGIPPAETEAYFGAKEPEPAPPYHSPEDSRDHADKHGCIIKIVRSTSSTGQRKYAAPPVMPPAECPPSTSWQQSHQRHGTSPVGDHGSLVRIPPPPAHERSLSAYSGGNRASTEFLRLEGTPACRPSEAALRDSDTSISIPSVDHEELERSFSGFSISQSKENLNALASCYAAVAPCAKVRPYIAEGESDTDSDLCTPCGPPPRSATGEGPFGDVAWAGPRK
In assay [20] the target is Potassium voltage-gated channel subfamily KQT member 1 (Homo sapiens) (UniProt P51787). As to the kind of experiment: KCNQ1 activators by electrophysiology – IonWorks patch clamp, KCNQ1-CHO cells, orthogonal assay for KCNQ1 potentiator project, confirmation (AID 493184;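 active = current rise at least 3 SD above the untreated control mean in each of two repeat wells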). To be noted: automated patch clamp current, at 10 µM; hits give high values. A general note: The patch-clamp technique gives a direct electrical read-out from membranes.

For some of these results: Measured potencies and affinities stand elsewhere. The source made the active and inactive calls.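 Rule for the calls, unless noted: active = primary screen active and over 50% activation in each of two duplicate runs; inactive = the rest.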

One may read the inhibition as the drop in the measured response relative to a control, in per cent.

Chain of Short transient receptor potential channel 6 (Mus musculus) (Q61143 whole entry, looked up): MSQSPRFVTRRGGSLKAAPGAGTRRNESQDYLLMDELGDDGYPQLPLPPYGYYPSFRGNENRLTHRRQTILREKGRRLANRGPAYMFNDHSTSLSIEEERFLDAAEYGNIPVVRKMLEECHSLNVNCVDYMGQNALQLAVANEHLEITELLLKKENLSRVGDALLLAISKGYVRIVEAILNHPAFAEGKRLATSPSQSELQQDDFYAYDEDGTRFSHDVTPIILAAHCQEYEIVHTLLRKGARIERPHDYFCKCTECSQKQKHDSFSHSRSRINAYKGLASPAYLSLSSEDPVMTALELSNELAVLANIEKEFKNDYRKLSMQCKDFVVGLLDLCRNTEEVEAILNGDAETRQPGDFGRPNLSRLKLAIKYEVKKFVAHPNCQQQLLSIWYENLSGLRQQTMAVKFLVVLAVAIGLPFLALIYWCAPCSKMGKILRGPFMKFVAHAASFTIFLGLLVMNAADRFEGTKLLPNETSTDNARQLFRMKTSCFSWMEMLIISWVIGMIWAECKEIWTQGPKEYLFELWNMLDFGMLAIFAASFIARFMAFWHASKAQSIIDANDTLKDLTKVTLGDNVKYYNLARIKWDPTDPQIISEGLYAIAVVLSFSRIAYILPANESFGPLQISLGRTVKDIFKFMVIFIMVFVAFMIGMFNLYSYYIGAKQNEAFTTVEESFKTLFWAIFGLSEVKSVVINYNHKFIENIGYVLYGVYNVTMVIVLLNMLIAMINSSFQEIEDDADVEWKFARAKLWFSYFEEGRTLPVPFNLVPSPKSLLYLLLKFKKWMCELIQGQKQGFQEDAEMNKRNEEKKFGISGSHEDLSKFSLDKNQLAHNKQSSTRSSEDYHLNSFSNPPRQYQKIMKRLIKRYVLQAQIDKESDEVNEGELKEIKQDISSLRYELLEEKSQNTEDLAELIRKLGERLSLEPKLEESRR

Consider `C/C=C(\C)CN1CCC(n2nccc2NC(=O)CCc2ccccc2)CC1`, for which the result in assay [1], in assay [2], in assay [3], in assay [4], in assay [7] and in assay [8] was inactive. Moreover, the outcome in [10], in assay [11], in assay [12], in [13], in [14] and in assay [15] was inactive. In addition, the inhibition in assay [5] is 97% (active); in assay [6], 86% (active). In addition, in assay [9], the activation was 58.5% (active).
`CN(C)C(CNC(=O)c1cc2ccccc2oc1=O)c1ccccc1` (stereo not given): the activation in [1] was 65% (active). The result in [2], in assay [3], in assay [4], in assay [5], in [7] and in assay [8] was inactive. In addition, the outcome in assay [9], in assay [10], in assay [11], in [12], in assay [13] and in [14] was inactive. Further, the outcome in [15] was inactive. Besides, the inhibition in assay [6] was 76% (active).
As for `NC(=Nc1ccccc1)Nc1ccccc1`, the activation in [1] was 224% (active); in assay [9], 51% (active); in assay [11] it was 94.2% (active); in assay [14] it was 64.1% (active). The result in [2], in assay [3], in assay [4], in assay [5], in [6] and in assay [7] was inactive. In addition, the result in [16], in [8], in assay [10], in [12], in [13] and in assay [15] was inactive. In addition, the outcome in assay [17], in assay [18], in assay [19] and in assay [20] was inactive.
With `O=C(C[n+]1cc2ccccc2c2ccccc21)c1ccccc1`, the results for the activation in [1] and in [11] were 212% (active) and 27.6% (active), respectively. Moreover, the outcome in assay [2], in assay [3], in assay [4], in assay [6], in [7] and in assay [9] was inactive. In addition, the outcome in assay [10], in [13], in assay [14] and in assay [15] was inactive. In addition, the inhibition in assay [5] is 94% (active); in assay [8] it was 29.5% (active); in [12] it was 33.5% (active).
In the case of `Cc1ccc(COn2c(-c3ccc(Cl)cc3Cl)nc3ncccc32)cc1`, the result in [1], in assay [2], in assay [3], in assay [4], in [5] and in [6] was inactive. Also, the outcome in assay [7], in assay [8], in assay [10], in assay [11], in assay [12] and in assay [13] was inactive. The outcome in [14] and in [15] was inactive. Besides, the activation in assay [9] was 46% (active).
Regarding `Cc1onc(-c2ccccc2)c1C(=O)NNC(=S)NC(=O)c1ccc(Cl)cc1Cl`, the activation in [1] was 274% (active); in assay [2] it was 81% (active); in assay [9] it was 28% (active); in [11], 142% (active); in assay [14], 96.9% (active). The result in [3], in assay [4], in [5], in assay [6], in assay [7] and in assay [16] was inactive. Besides, the call in [8], in [10], in assay [12], in assay [13], in assay [15] and in [17] was inactive. Besides, the result in assay [19] and in assay [20] was inactive. Also, in assay [18], the potentiation is 29.5% (active).
Turning to `O=C(N/N=C/c1cccnc1)c1ccccc1OCc1ccc(Cl)cc1`, the result in assay [1], in [2], in assay [3], in assay [4], in assay [7] and in assay [8] was inactive. The molecule was classed as inactive in assay [9], in [10], in [11], in assay [13], in assay [14] and in assay [15]. Further, the inhibition in assay [5] was 98% (active); in assay [6] it was 48% (active); in [12] it was 42.7% (active).
